Measured values published in PMC4336329 (PLoS ONE, 2015).
The whole screen tested about 310,000 compounds, of which about 14,000 (4.5%) showed an effect of 50% or more. The effect is printed as a negative number. Shown is part of a subset that was picked to be rich in strong results.

target: human ether-à-go-go-related gene (hERG) potassium channel (human, UniProt Q12809); experiment: primary screen, population patch clamp on CHO cells stably expressing hERG; higher = less effect of the substance
Sequence (Q12809 whole entry, looked up): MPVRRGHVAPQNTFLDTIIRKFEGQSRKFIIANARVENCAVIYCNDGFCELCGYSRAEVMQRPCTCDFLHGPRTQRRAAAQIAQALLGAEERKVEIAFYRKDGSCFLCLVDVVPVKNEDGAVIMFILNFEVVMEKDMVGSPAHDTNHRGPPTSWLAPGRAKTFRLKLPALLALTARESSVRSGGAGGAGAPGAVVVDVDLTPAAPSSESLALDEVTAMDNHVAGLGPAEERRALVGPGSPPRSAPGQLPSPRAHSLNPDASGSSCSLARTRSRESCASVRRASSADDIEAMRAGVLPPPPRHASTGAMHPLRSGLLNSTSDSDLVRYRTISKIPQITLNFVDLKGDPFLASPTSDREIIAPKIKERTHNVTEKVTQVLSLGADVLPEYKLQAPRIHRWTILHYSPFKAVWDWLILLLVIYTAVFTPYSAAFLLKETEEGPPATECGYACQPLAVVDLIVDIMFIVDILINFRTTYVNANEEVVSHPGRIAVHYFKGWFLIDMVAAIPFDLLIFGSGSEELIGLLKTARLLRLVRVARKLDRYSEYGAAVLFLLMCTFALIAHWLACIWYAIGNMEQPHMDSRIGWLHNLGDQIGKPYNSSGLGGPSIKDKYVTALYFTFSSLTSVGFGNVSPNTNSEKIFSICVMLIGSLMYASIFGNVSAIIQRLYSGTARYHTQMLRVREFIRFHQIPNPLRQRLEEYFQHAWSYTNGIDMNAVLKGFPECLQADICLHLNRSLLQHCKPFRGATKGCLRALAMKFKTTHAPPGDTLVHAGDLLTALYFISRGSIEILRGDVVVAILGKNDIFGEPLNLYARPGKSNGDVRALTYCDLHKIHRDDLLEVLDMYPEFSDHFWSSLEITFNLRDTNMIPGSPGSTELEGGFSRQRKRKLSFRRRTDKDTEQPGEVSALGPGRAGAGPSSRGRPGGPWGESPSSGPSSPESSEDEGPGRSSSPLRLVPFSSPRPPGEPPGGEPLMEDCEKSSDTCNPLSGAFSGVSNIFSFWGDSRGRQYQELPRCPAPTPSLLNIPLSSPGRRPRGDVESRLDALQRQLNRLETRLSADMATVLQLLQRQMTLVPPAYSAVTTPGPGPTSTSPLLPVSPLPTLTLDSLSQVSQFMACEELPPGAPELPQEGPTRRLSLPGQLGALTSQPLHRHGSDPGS
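Note: peak tail current of the secondary pulse compared with the same well before compound.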

| SMILES | hERG current change (%, negative = inhibition) at 10uM [%] |
| --- | --- |
| CCOC(=O)c1c(-c2ccc(OC)cc2)csc1NC(=O)CCN1CCOCC1 | -53.2 |
| Cc1c(C(=O)N2CCCCC2)nn(-c2ccc(Cl)cc2)c(=O)c1C#N | -17.5 |
| CCC(=O)Nc1cc(-c2nnc(OC)c3ccccc23)ccc1N1CCOCC1 | -5.46 |
| COc1cc2c(c(OC)c1OC)-c1ccc(O)c(=O)cc1[C@@H](N)CC2 | -11.8 |
| COCCCn1cc(C(=O)c2cc(OC)ccc2OCC(=O)N2CCCCC2C)cc(C#N)c1=O (centres unmarked) | -22.9 |
| O=[N+]([O-])c1ccc(Oc2c(F)c(F)nc(N3CCCC3)c2F)cc1 | -19.7 |
| Cc1ccc(C)c(N2CCN(C(=O)CCNC(=O)Cn3ccc4ccccc4c3=O)CC2)c1 | -3.39 |
| COc1ccc(OC)c(N(CC(=O)N2CCC(C)CC2)S(=O)(=O)c2ccccc2)c1 | -22.2 |
| Cc1cc(=O)[nH]c(N2CCN(C(=O)c3ccco3)CC2)n1 | 14 |
| O=C(O)c1cc(-c2ccccc2)nc(-c2ccccc2)c1 | 22.5 |
| O=C1C=C(c2ccc(-c3ccccc3)cc2)C[C@@H](c2ccc3c(c2)OCO3)C1 | 7.88 |
| O=C(NCCc1cccc(F)c1)[C@@H]1CSC2c3ccccc3C(=O)N21 (some centres unmarked) | -13.9 |
| CCCCNC(=O)C(CC)(ONc1ccccc1C(F)(F)F)c1ccccc1 (centres unmarked) | 6.19 |
| CC(C)N(CCCNC(=O)C1CCN(C(=O)c2cc3sccc3n2C)CC1)Cc1ccccc1 | -23.2 |
| Cc1ccc(OCC(O)CN2CC3(C)CC2CC(C)(C)C3)cc1.O=C(O)C(=O)O (centres unmarked) | -53.6 |
| CCN(c1ccccc1)S(=O)(=O)c1cc(NC(=O)Nc2ccccc2C#N)ccc1Cl | -34.2 |
| Cc1cccc(Nc2nn3c(=O)c4ccccc4nc3s2)c1 | 23.6 |
| COc1ccccc1Cc1nc(-c2cccnc2)no1 | 14.8 |
| CCNc1nc(NCC)nc(N/N=C/c2ccc(OC)cc2)n1 | 6.24 |
| CCCn1c2c(c(O)c(C(=O)NCCCN(CC)CC)c1=O)CCCC2.Cl | -55 |

| SMILES | hERG current change (%, negative = inhibition) at 10uM [%] |
| --- | --- |
| O=C(c1ccc(OC2CCN(C/C=C/c3ccc(F)cc3)CC2)cc1)N1CCCCC1 | -64.9 |
| CN(Cc1nc(-c2cnccn2)no1)Cc1n[nH]c2c1CCCCC2 | -0.424 |
| CN1CCN(C(N)=NC(=O)c2ccccc2)CC1 | 6.76 |
| COc1ccccc1NC(=S)NNC(=O)c1ccccc1 | -1.04 |
| Cc1ccc(OCC(O)Cn2c(N3CCOCC3)nc3c2c(=O)[nH]c(=O)n3C)cc1 (centres unmarked) | -16.1 |
| CCCCCC(=O)N1CCN(c2ccc(C(C)=O)cc2F)CC1 | -60.9 |
| Cc1ccc(S(=O)(=O)N2CCN3CCCC3C2)cc1 (centres unmarked) | -6.76 |
| Cc1nc2sc(C)c(C)c2c(=O)[nH]1 | 13.7 |
| Cc1ccc(S(=O)(=O)c2nc(-c3ccccc3)oc2N2CCC(C(N)=O)CC2)cc1 | -26.3 |
| Nc1ncc(Br)cc1S(=O)(=O)NCCC(=O)N1CCN(c2ccccc2)CC1 | -8.45 |
| C/C(=N\N=C1\NC(=O)C(CC(=O)Nc2ccc(Cl)cc2)S1)c1ccco1 (centres unmarked) | 13 |
| COc1cc(C(=O)NCCC2=CCCCC2)ccc1OC1CCN(C(C)=O)CC1 | 2.98 |
| NC(=O)c1cccnc1Oc1ccccc1 | -30.8 |
| O=C(NC1CCCc2ccccc21)C1CCN(c2c3c(nc4ncnn24)CCC3)CC1 (centres unmarked) | -31.3 |
| CN(C)C(=O)CCC(=O)N1CCCCC1C(=O)Nc1ccc(Oc2ccccc2F)cc1 (centres unmarked) | -43.9 |
| COC(=O)c1ccc(/C=C/c2c(-c3ccc(OC)cc3)oc3ccccc23)cc1 | 7.39 |
| CCN(CC)CCNC(=O)c1cc(Sc2nnc(C)s2)nc2ccccc12 | -45.3 |
| COc1ccc(CN2CCCC(C(=O)c3ccc(Cl)cc3)C2)c(O)c1 (centres unmarked) | -67.7 |
| COc1ccccc1NC(=O)Nc1nc(CC(=O)Nc2ccc(F)cc2)cs1 | -1.25 |
| CC1CCN(CCOc2cc(Cl)ccc2Cl)CC1 | -33.8 |

| SMILES | hERG current change (%, negative = inhibition) at 10uM [%] |
| --- | --- |
| Cc1nnc(SC(C)C(=O)Nc2ccc(Cl)cn2)n1Cc1ccccc1 (centres unmarked) | -17.3 |
| Cc1cccc(N(C(=O)c2csnn2)C(C(=O)NCc2ccccc2)c2ccc(C)o2)c1 (centres unmarked) | -54.6 |
| O=C(c1cc(-c2ccncc2)nc2ccccc12)N1CCN(c2ccccn2)CC1 | -63.5 |
| O=C(N/N=C/c1cccnc1)c1ccccc1OCc1ccc(Br)cc1 | -52.6 |
| COc1cc(/C=C(\C#N)C(=O)Nc2cccc(C(=O)O)c2)ccc1OCc1ccc(F)cc1 | 22.6 |
| CCCCc1cn([C@@H](CCCCN)C(=O)N2CCNCC2)nn1.Cl | 18.8 |
| Cc1onc(-c2ccccc2Cl)c1C(=O)Oc1cc(N)n(S(=O)(=O)c2ccc(F)cc2)n1 | -3.48 |
| O=c1[nH]c2ccccc2n1C1CCCCC1 | -5.49 |
| CCOc1ccc(S(=O)(=O)N(C)CC(=O)NCc2ccccn2)cc1Cl | -27.8 |
| O=C(/C=C/c1ccco1)N1CCN(C/C=C/c2ccccc2)CC1 | -58.8 |
| O=C(c1ccc(=O)n(Cc2ccccc2)n1)N1CCN(C/C=C/c2ccccc2)CC1 | -51.9 |
| O=C1C=C(c2ccc3c(c2)OCO3)C[C@@H](c2ccc3c(c2)OCO3)C1 | 10.9 |
| O=[N+]([O-])c1ccc(C(O)C[n+]2ccccc2)cc1.[I-] (centres unmarked) | 12 |
| O=C(O)C(=O)O.OC1CCCN(CC(O)COC(c2ccc(F)cc2)c2ccc(F)cc2)C1 (centres unmarked) | -57.6 |
| CC(C)CCCN1C(Nc2ccccc2)=NC[C@@H]1C | -11.4 |
| CC1CCN(S(=O)(=O)c2ccc3c(c2)N(CC(=O)NCCN2C(C)CCCC2C)C(=O)CS3)CC1 (centres unmarked) | -52.7 |
| CCOC(=O)c1cc2c(=O)n3ccccc3nc2n(C)c1=NC(=O)c1c(-c2c(F)cccc2Cl)noc1C | 14 |
| CCOc1ccc(Nc2c3c(nc4ncnn24)CC(C)CC3)cc1 (centres unmarked) | -53.9 |
| CC(=O)c1ccc(Nc2cc(C)nc3c(C)cccc23)cc1 | -36.2 |
